This excerpt belongs to a sample that is enriched for hits.
Pin1 inh – inhibitors of human Pin1; Q13526; Pin1 FP peptide displacement, HiFluor488, 10 min; Potency, µM (titrated, usually from 115 µM), for inactives: at the top dose activity, negative = inhibition, hits mostly inhibitors; 390,000 tested, 0.009% active; active = well fitted inhibition curve with a large enough effect in the polarisation, with a control signal flat, not every such curve was filed as active; inconclusive = small, poorly fitted or top-dose-only effect, or effect the other way, or a change in a side signal; inactive = no such curve, though single readings can be large or run the other way; the % refers to the polarisation; note: potency is the fitted concentration of half-maximal effect
Target sequence (Q13526 whole entry, looked up): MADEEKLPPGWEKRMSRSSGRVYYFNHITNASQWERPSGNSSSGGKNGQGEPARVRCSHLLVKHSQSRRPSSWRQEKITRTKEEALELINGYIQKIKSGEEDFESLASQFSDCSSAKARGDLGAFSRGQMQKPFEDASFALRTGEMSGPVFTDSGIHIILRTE
Tb PFK inh – blocks T. brucei phosphofructokinase | T. brucei PFK, ADP-Glo luminescence | Potency, µM (top dose mostly 57.5 µM), for the others: at the top dose activity, negative = inhibition, most hits filed as inhibitors | 330,000 tested, 0.17% active;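 note: potency is the fitted concentration of half-maximal effect; 0% = uninhibited 1x PFK enzyme wells and -100% = no-enzyme wells; nearly all actives have a fitted effect of over 60% in size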
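Compounds were pin-transferred as a titration series up to 57 uM into substrate buffer (0.5 mM F6P, 0.1 mM ATP, pH 8.0), then 1.25 nM PFK was added and reactions ran 45 min before ADP-Glo detection.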
PI4K2A block – inhibitors of human PI4K2A. Q9BTU6. purified PI4K2A, ADP-Glo luminescence, 1 h; hits give low values. activity change, negative = inhibition, % at 76.9 µM. 420,000 tested, 0.13% active. AID 1346378; in the data active = activity change below about -50%; inconclusive = mostly about -30% to -49%;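 note: -100% = wells without enzyme as full effect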
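ADP-Glo luminescence measured ADP generated by PI4K2A enzyme (4 ug/mL before mixing) with 1.2 mM PI substrate (pre-mix) and 300 microM ATP (pre-mix). Tris pH7.5 buffer with MgCl2, Triton X-100; 1 h reaction at ambient temperature.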
Tb PGK inh – blocks T. brucei phosphoglycerate kinase; P07378; PGK/GAPDH coupled, Kinase-Glo luminescence, 60 min; Potency, µM (titrated, usually from 57.5 µM), for inactives: top-dose activity change, negative = inhibition, actives largely listed as inhibitors; 380,000 tested, 0.043% active; note: potency is the fitted concentration of half-maximal effect; nearly all actives have a fitted effect of over 60% in size
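Luminescent ATP detection (Kinase-Glo Plus) follows a 60-minute room-temperature incubation, with wells lacking PGK as controls. Buffer: 100 mM TEA (pH 7.6), 5 mM MgCl2, 0.01% Tween-20. Coupling enzyme GAPDH (100 nM final) supplies unstable 1,3-BPG in-well.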
PI5P4Ka inh – inhibitors of human PI5P4K alpha | PI5P4Kalpha enzyme, ADP-Glo luminescence, 60 min; hits give low values | max response, % | 330,000 tested, 1.2% active | AID 652105; active = max response of -50% or lower; inconclusive = between -30% and -50%; inactive = -30% or higher; note: value at the top dose of about 77 µM
Target sequence (P48426 whole entry, looked up): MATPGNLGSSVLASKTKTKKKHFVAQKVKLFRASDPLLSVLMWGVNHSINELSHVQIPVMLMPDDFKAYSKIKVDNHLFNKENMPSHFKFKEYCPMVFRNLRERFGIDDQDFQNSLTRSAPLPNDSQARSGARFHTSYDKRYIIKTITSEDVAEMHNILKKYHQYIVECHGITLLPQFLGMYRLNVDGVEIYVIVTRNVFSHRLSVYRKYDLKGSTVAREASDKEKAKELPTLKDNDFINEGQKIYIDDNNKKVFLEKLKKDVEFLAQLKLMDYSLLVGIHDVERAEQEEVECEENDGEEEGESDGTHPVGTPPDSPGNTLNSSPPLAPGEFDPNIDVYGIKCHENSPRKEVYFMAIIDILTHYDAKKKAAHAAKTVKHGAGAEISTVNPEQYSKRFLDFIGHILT
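ADP-Glo luminescence end-point read after a 60 min room-temperature kinase reaction of PI5P4Kalpha plus substrate, initiated with ATP at 5 microM final. Buffer: 0.038 M HEPES pH 7.4, EGTA, 0.1% CHAPS, 5% DMSO.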
An asterisk follows results filed as active; i = inactive; ? = inconclusive; / = not tested or not shown. Unless noted, calls come from the whole dose curve; as a rule, active = well fitted curve in the direction sought with a large enough effect; inconclusive = small, poorly fitted or top-dose-only effect, or another doubt; inactive = no such curve, though single readings can be large; an effect the other way counts as inactive or inconclusive. Unless noted, % is set by controls: 0 for no effect and ±100 for the full control effect.

SMILES | Pin1 inh | Tb PFK inh | PI4K2A block | Tb PGK inh | PI5P4Ka inh
O=C1C(=Cc2ccccc2Cl)CCc2ccccc21 | / | / | -78* | / | -27
O=C(O)C(C(=O)/C=C/c1ccco1)=C1SCCS1 | ? | ? | -12 | -24% | -62*
O=S(c1ccccc1O)S(=O)c1ccccc1O (stereo unspecified) | ? | / | -9 | -12% | -83*
CC(C)OC(=O)Nc1ccc2c(c1)N(C(=O)N1CCN(C)CC1)c1ccccc1CC2 | 2% | -3% | -4 | -14% | -7
CC(C(=O)N1CCc2ccccc21)N1CCN(Cc2ccccc2)CC1 (stereo unspecified) | 1% | 0% | -1 | / | 5
CCC1Cc2c(nc(N)c3c(N)nc(N4CCCCC4)c(C#N)c23)O1 (stereo unspecified) | 6% | -1% | 1 | -8% | 6
CCOC1=C2[C@H](c3ccccc3)N(S(=O)(=O)c3ccc(C)cc3)C(C(C)(C)C)[C@H]2C(C#N)(C#N)C(C#N)(C#N)C1 (stereo partly specified) | / | / | 0 | / | -50*
O=S1(=O)CCO[C@H]2Cc3ccccc3[C@H]2N1Cc1ccccc1F | 4% | 0% | -2 | -3% | 6
C#CCOCCOCCOCCNc1nc(N2CCN(C(=O)CCCCCCCCCCNC(=O)[C@H]([C@@H](C)CC)n3cc(CCCCN=C(N)N)nn3)CC2)nc(N2CCN(C(=O)CCCCCCCCCCNC(=O)[C@@H]([C@H](C)O)n3cc(C)nn3)CC2)n1 | ? | -12% | -8 | 14% | -84*
C=CCc1c(C)[nH]c(=O)[nH]c1=O | -8% | 1% | 2 | -4% | 2
CCn1c(-c2ccccc2)c(C(=O)CC#N)c2ccccc21 | 17% | 0% | 20 | -1% | -9
O=C(NN1C(=O)/C(=C/C=C/c2ccco2)SC1=S)c1ccncc1 | ? | ? | ? | 14µM* | -79*
NC(=O)c1cc([N+](=O)[O-])ccc1NCCN1C(=O)c2ccc(C(=O)O)cc2C1=O | -3% | -4% | 4 | 2% | -87*
Nc1nnc(CC(=O)N/N=C/c2ccc(-c3ccccc3)o2)s1 | 6% | -8% | -7 | -7% | -4
COc1ccc(Br)cc1CNc1ccc2[nH]c(=O)[nH]c2c1 | 2% | -8% | -2 | -1% | 0
COC(=O)c1ccc(CSc2nnc(C)s2)cc1 | -4% | -4% | 1 | i | -51*
c1ccc(-c2nnc(-c3ccco3)o2)cc1 | 0% | -1% | -3 | -8% | 0
COC(=O)[C@]12CCCCC=C1N(CCC1=CCCCC1)C(=O)[C@H](CC(=O)NCc1ccc(C)o1)C2 | / | / | 3 | / | ?
CCOc1ccc(N2CSC3=C(C#N)C(c4ccco4)CC(=O)N3C2)cc1 (stereo unspecified) | -2% | ? | -3 | -3% | /
Cc1ccc(/C=C2\SC(=S)N(NS(=O)(=O)c3ccc(C)cc3)C2=O)cc1 | ? | 0% | -1 | -10% | -20
Cn1c(=O)[nH]c(NCCc2ccc(O)cc2)c([N+](=O)[O-])c1=O | 0% | / | -5 | -9% | -71*
O=C(NC1CCSc2ccccc21)c1ccc([N+](=O)[O-])cc1 (stereo unspecified) | 5% | 0% | -3 | -1% | 4
O=C1NC(=S)S/C1=C/c1ccc(OC(=O)c2ccco2)cc1 | ? | 0% | 2 | -6% | -62*
CCc1ccc(Cc2cnc(NC(=O)c3ccc4c(c3)CC(c3ccccc3)OC4=O)s2)cc1 (stereo unspecified) | -9% | / | -4 | 2% | /
CCCSC1=N/C(=C\c2ccc([N+](=O)[O-])o2)C(=O)S1 | / | -20% | -2 | ? | -70*
SMILES | Pin1 inh | Tb PFK inh | PI4K2A block | Tb PGK inh | PI5P4Ka inh
C=C(C)C1CCC2(C(=O)O)CCC3(C)C(CCC4C5(C)C(C=O)C(O)C(C)(C)C5CCC43C)C12 (stereo unspecified) | -1% | 13% | -3 | -10% | -54*
C#CCOCCOCCOCCNc1nc(N2CCN(C(=O)CCCCCCCCCCNC(=O)[C@@H](CCC(=O)O)n3cc(CCCCCN)nn3)CC2)nc(N2CCN(C(=O)CCCCCCCCCCNC(=O)[C@H](CO)n3cc(CCCCCN)nn3)CC2)n1 | 7% | -10% | -3 | -1% | -54*
CCCc1c(-c2ccc(O)cc2)nn(-c2ccc(O)cc2)c1-c1ccc(O)cc1 | -1% | -2% | 2 | 0% | -53*
CCOC(=O)Cc1csc(NC(=O)c2cccs2)n1 | -8% | 6% | -84* | -3% | /
C#CCOCCOCCOCCNc1nc(N2CCN(C(=O)[C@H](CCCCN)n3cc([C@@H](N)C(C)CC)nn3)CC2)nc(N2CCN(C(=O)[C@H](Cc3cc4ccccc4[nH]3)n3cc([C@@H](N)C(C)CC)nn3)CC2)n1 (stereo partly specified) | 8% | -9% | -3 | 16% | -57*
COc1ccc(NC(=O)CCSc2nnnn2C)cc1 | 0% | -5% | -2 | 3% | -2
Cc1ccc(/C=N/NC(=O)c2csc3c2CCCC3)cc1 | 5% | 16% | -2 | -1% | 2
O=S(=O)(c1ccc(-c2ccon2)s1)N1CCN(c2ccccn2)CC1 | 10% | 1% | -2 | -9% | -3
CC1=C(C#N)c2nc(N)c(C#N)c(C)c2/C1=C\c1ccc(-c2ccccc2C(=O)O)o1 | / | -1% | -8 | -29% | -72*
[O-][n+]1c2ccccc2c2n1CCCN=C2c1ccc(Cl)cc1 | 4% | 0% | 1 | i | -1
Cc1ccc(S(=O)(=O)N(C)C)cc1NC(=O)c1cc(-c2ccco2)nc2ccccc12 | 8% | 3% | -13 | -7% | -56*
COC(=O)COc1ccc2c(-c3cccc([N+](=O)[O-])c3)cc(=O)oc2c1 | 4% | -8% | 9 | -6% | 11
COc1ccc(OC)c(/C=C/c2[nH]c(=O)[nH]c(=O)c2[N+](=O)[O-])c1 | 0% | 0% | -19 | -3% | -77*
CCN1CCN(Cc2ccc(NC(=O)c3ccc(C)c(NC(=O)c4nccn4C)c3)cc2C(F)(F)F)CC1 | 1% | 16% | 2 | -8% | -5
COc1ccc(Cl)cc1NC(=S)NNC(=O)C1(C)CC1(Cl)Cl (stereo unspecified) | -3% | 2% | 3 | -6% | -52*
O=c1[nH]c(/C=C/c2ccc([N+](=O)[O-])cc2)c([N+](=O)[O-])c(=O)[nH]1 | -1% | 2% | -29 | -8% | -66*
COc1ccc(NC(=S)NNc2ccc(S(=O)(=O)Nc3ccccc3C(=O)O)cc2[N+](=O)[O-])cc1 | -28% | ? | -25 | -25% | -71*
COc1ccc(S(=O)(=O)N2CCN(c3ccc(C)cc3C)CC2)cc1OC | 0% | -1% | 2 | -11% | -1
Cc1[nH]n(-c2ncc(-c3ccccc3)s2)c(=O)c1C(c1ccc(Br)cc1)C(C#N)C#N (stereo unspecified) | / | 2% | 32 | -8% | -70*
CN1CCN(C(c2ccc(C(F)(F)F)cc2)c2cc(Cl)c3cccnc3c2O)CC1 (stereo unspecified) | / | -15% | / | / | /
Cc1occc1C(=O)N/N=C/c1ccc(N(C)C)cc1 | -7% | ? | -87* | 25µM* | ?
C[C@H](O)[C@@H]1CN2CCc3c([nH]c4ccc(-c5ccc6c(c5)OCO6)cc34)[C@@H]2C[C@@H]1N(C)C(=O)Nc1ccc(F)cc1 | / | / | -2 | -9% | 4
Cc1ccc(C(=O)O)cc1N=Cc1cc(Br)cc(Br)c1O | 38% | -1% | -19 | -14% | -56*
CC1(C)OC2C(CO)OC(n3cnc4c(=S)nc(N)[nH]c43)C2O1 (stereo unspecified) | / | / | -2 | / | -23
CC1CCN(C(=O)CSc2c(C(C)C)cnc3c2c(=O)n(C)c(=O)n3C)CC1 | 6% | / | -9 | 19% | /
CCOC(=O)c1sc(N=NC2=C(O)CCCC2=O)c(C(=O)OCC)c1C | ? | -1% | -17 | -12% | -57*
